The list is not random: actives were taken first. Their share in the collection is about 2.1%.
rRNA inh HTS: reduced GFP signal of wild-type E. coli, primary screen, bacterial rRNA inhibitor project, GFP/RFP fluorescence, OD600, single point | GFP signal change (wild-type ribosome), % (test concentration not listed) | E. coli WT GFP vs humanized-ribosome RFP mutants, 24 h; active compounds read low; DMSO median 0, no signal -100 | 350,000 compounds, 1.6% hits | AID 720706, 2013;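 active = significant combined selectivity score with lowered wild-type GFP, culture density cut under 30%, mutant RFP and density less affected; inactive = any of these conditions unmet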
ERAP1 HTS inh: human ERAP1 aminopeptidase inhibitors, primary screen, biochemical, single point, plate reader | inhibition, % at 10.7 µM | recombinant ERAP1, Leu-AMC fluorescence, 60 min | 340,000 compounds, 0.15% hits | AID 652197, 2013;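 active = mean replicate inhibition of at least 30%, or all replicates individually reaching that 30% level; inactive = mean below 30% and not every replicate reaching it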;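 note: 0% = neutral control wells and 100% = L-leucinethiol positive control wells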
PvdQ inh: P. aeruginosa PvdQ acylase inhibitors, primary screen, biochemical, fluorescence, plate reader and imaging, single point; AID 488965, 2010; 340,000 compounds, 0.063% hits; PvdQ acylase [Pseudomonas aeruginosa LESB58]; purified PvdQ acylase; inhibition, % at 10 µM; in the data active = inhibition above about 30%, passing the limit was not always enough;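 note: 0% = vehicle neutral wells and 100% = reference inhibitor wells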
ARNT TACC3 PPI: disruptors of ARNT/TACC3 protein interaction, primary screen, biochemical, AlphaScreen, single concentration; AlphaScreen His-ARNT PAS-B/GST-TACC3 binding, luminescence; TACC3 fragment carries E629A point mutation; inhibition, % at 9.99 µM; AID 623870, 2012; 390,000 compounds, 0.66% hits;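 active = mean inhibition of replicates at least 50% and at least half of replicates each reaching 50%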;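 note: 0% = complete ARNT plus TACC3 wells and 100% = ARNT alone without TACC3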
CFTR F508del cor: F508del CFTR correction, initial screen, CFBE line, single point; CFBE cells, YFP halide quenching; stimulated with forskolin plus potentiator P3; % fluorescence drop versus neutral controls; activity (quench increase), % at 7.58 µM; 350,000 compounds, 0.36% hits; AID 720511, 2013;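 active = mean added fluorescence quench of at least 8% versus neutral control, with both replicates also reaching 8%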;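 note: cells transiently co-express mutant CFTR-F508del with the halide-sensitive YFP; corrector assay measuring rescue of mutant channel to the surface after 24 h compound exposure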
* = called active by the depositor.

O=C(O)CN1C(=O)/C(=C\c2cn(-c3ccccc3)nc2-c2ccccc2)SC1=S was read as PvdQ inh -5.1 and ARNT TACC3 PPI 45.6*.
Screening Cc1noc(C)c1NC(=O)N(C)C[C@@H]1Oc2ccc(NS(=O)(=O)c3ccccc3)cc2C(=O)N([C@@H](C)CO)C[C@@H]1C returned rRNA inh HTS 1.9, ERAP1 HTS inh 1.3, ARNT TACC3 PPI -1.0 and CFTR F508del cor 0.8.
`CO[C@@H](CN(C)Cc1cc(F)ccc1F)[C@@H](C)CN(C(=O)Nc1ccc(F)cc1)[C@@H](C)CO` gave rRNA inh HTS -4.7, ERAP1 HTS inh 1.5, ARNT TACC3 PPI -1.0 and CFTR F508del cor 0.5.
For COc1ccc(Cn2c(=O)c3[nH]cnc3n(-c3ccc(C)cc3)c2=O)cc1 the results were rRNA inh HTS -20.4*, ERAP1 HTS inh -1.5, PvdQ inh -15.3, ARNT TACC3 PPI 5.3 and CFTR F508del cor 0.6.
`Cc1ccccc1NC(=O)COc1ccccc1C` gave rRNA inh HTS -24.1, ERAP1 HTS inh 2.8, PvdQ inh 6.6, ARNT TACC3 PPI 7.8 and CFTR F508del cor 1.3.
`CCOC(=O)CNc1c(-c2ccccc2)nc2ccc(Cl)cn12` gave PvdQ inh -2.3 and ARNT TACC3 PPI 13.6.
For COc1ccccc1CNC(=O)C[C@H]1C[C@@H]2c3cc(NC(=O)NC4CCCC4)ccc3O[C@@H]2[C@@H](CO)O1 the results were rRNA inh HTS -4.4, ERAP1 HTS inh 4.2, ARNT TACC3 PPI 11.7 and CFTR F508del cor 0.5.
Screening O=[N+]([O-])c1ccc(CNc2ccc(Cl)cc2)s1 returned rRNA inh HTS -52.6, ERAP1 HTS inh 3.5, PvdQ inh -6.1, ARNT TACC3 PPI 10.7 and CFTR F508del cor 0.4.
`O=C(N=Nc1c(O)[nH]c2ccc(Br)cc12)c1ccco1` gave rRNA inh HTS -5.9, ERAP1 HTS inh -2.1 and CFTR F508del cor 0.7.
Screening O=[N+]([O-])c1cc(Br)cc(C=Nc2ccc3c(c2)OCO3)c1O returned rRNA inh HTS -30.0*, ERAP1 HTS inh -0.4, PvdQ inh -1.7, ARNT TACC3 PPI -1.4 and CFTR F508del cor -1.2.
Screening O=[N+]([O-])c1nn(-c2cccc(Cl)c2)n(O)c1=NCc1cccnc1 returned rRNA inh HTS 1.5, ERAP1 HTS inh 0.8, PvdQ inh 12.4, ARNT TACC3 PPI 13.1 and CFTR F508del cor 1.6.
Cc1ccc2nc(SCC(=O)Nc3ccccc3N3CCOCC3)c(C#N)cc2c1 was read as PvdQ inh -0.7 and ARNT TACC3 PPI -2.6.
Screening COC(=O)C[C@H]1CC[C@@H]2[C@@H](COc3ccc(NC(=O)c4cc(C)on4)cc3C(=O)N2C)O1 returned rRNA inh HTS -3.6, ERAP1 HTS inh -1.0, ARNT TACC3 PPI 8.8 and CFTR F508del cor -2.7.
For S=c1[nH]nc(-c2ccccn2)n1/N=C/c1ccc(Br)s1 the results were PvdQ inh -19.2 and ARNT TACC3 PPI 99.3*.
`COc1cccc2sc(N(CCN(C)C)C(=O)c3ccc4c(c3)CCCC4)nc12` gave rRNA inh HTS -30.4*, ERAP1 HTS inh -7.3, PvdQ inh -12.5, ARNT TACC3 PPI 14.1 and CFTR F508del cor 1.0.
`O=C(C[C@H]1CC[C@H]2[C@@H](COC[C@@H](O)CN2Cc2cccc(Cl)c2)O1)N1CCCCC1` gave rRNA inh HTS -6.8, ERAP1 HTS inh -2.5, ARNT TACC3 PPI -3.9 and CFTR F508del cor -2.2.
Cc1ccc(Nc2nc(=O)c3cccnc3s2)c(Br)c1 was read as rRNA inh HTS -21.7*, ERAP1 HTS inh -0.7, PvdQ inh -15.6, ARNT TACC3 PPI -0.8 and CFTR F508del cor 4.4.
